In ChEMBL document CHEMBL4513216, “Probing the Open Global Health Chemical Diversity Library for Multistage-Active Starting Points for Next-Generation Antimalarials” (ACS Infect Dis, 2020) one finds INHIBITION data, which are given here for 53 compounds.

Hit rate of the full screen: of about 68,000 compounds, about 2,700 (4%) showed an effect of 50% or more. This is one part of a sample in which strong results are shown more often than they occur.

In the assay the test system is Plasmodium berghei. As to the kind of experiment: Screen against P. berghei liver stage (PbLuc), transformed with Luciferase, at 2uM. The format is functional, HepG2. The following applies: tested at 2 uM.
With `CCCOC(C)C(=O)N1CCC(O)(c2ccc3nc(C)ccc3c2)CC1` (stereo not drawn), the INHIBITION is on record as 52.66%.
With `CC(C)(C)OC(=O)NCCNC(=O)c1ccc2cc[nH]c2c1` the figure was 13.72%; with `CCS(=O)(=O)N1CCC(c2nnc(CN3CCOCC3)n2C)CC1`, 37.3%; with `CC(C)CC(NC(=O)c1ccn(C)c(=O)c1)c1cccs1` (stereo not drawn), 9.29%.
With `Cn1c(N)nnc1SCc1c(F)cccc1Br` the figure was -3.53%; with `CC(O)(CNC(=O)NCc1cccc(-n2cncn2)c1)c1ccco1` (stereo not drawn), -33.81%.
As for `Cc1ccc(CN2CCCC3(CCCN3S(C)(=O)=O)C2)s1` (stereo not drawn), the figure is 51.26%; as for `COc1cc(OC)cc(C(=O)N(C)Cc2nnc3ccccn23)c1`, 34.39%.
`FC(F)C(F)(F)COCc1ncnn1-c1ccc2c(c1)OCO2`: the INHIBITION was 57.34%.
As for `CCn1cc(S(=O)(=O)Nc2ccc3[nH]c(C4CCC4)nc3c2)cn1`, the figure is -16.18%.
As for `NC(=O)NC(=O)C(c1ccccc1)N1CCN(Cc2ccc(Cl)s2)CC1` (stereo not drawn), the figure is -72.31%.
`COCCC(=O)N1CCC2(COCc3cnc(-c4cccnc4)nc32)C1` (stereo not drawn): the INHIBITION is recorded as -20.41%.
With `CCOCC(=O)N1C[C@H]2CC[C@@H](C1)N(Cc1ccccn1)C2=O` the figure was 37.77%.
With `Cc1ccc(N2CC[C@H]3O[C@@H](C(=O)NCc4ccco4)CC[C@H]32)nn1` the figure was 4.64%; with `COCCN1CCN(Cc2csc(-c3cnn(C)c3)n2)CC1`, -20.82%.
With `O=C(c1ccccc1)C1CCN(C(=O)CC2COCCN2)CC1` (stereo not drawn) the figure was -13.88%; with `COCC(c1cccc(C(F)(F)F)c1)N(C)C(=O)c1cc(C)n[nH]1` (stereo not drawn), 51.21%; with `O=C(c1cccnc1)N1CCCC1c1cc[nH]n1` (stereo not drawn), 40.31%.
Regarding `COc1ccccc1CC(=O)N1CCCC1Cn1nc(C)cc1C` (stereo not drawn), the INHIBITION is -43.79%.
Regarding `c1csc(CN2CCCN(c3ccc(Cn4ccnc4)cn3)CC2)c1`, the INHIBITION was 17.61%.
With `CCc1nc(C2CCCN(C(=O)C3=NN(C(C)C)C(=O)CC3)C2)no1` (stereo not drawn) the figure was 52.08%; with `CCC(CO)N(Cc1ccccn1)C(=O)c1ccc(C)c(Cl)c1` (stereo not drawn), 42.48%; with `CCc1nc(C)sc1CNC1CCN(Cc2ccccc2)C1` (stereo not drawn), 26.74%.
As for `O=C(Nc1ccccc1)[C@H]1O[C@H](CCN2CCCCC2)CC[C@@H]1O`, the INHIBITION was 4.04%.
Take `CC(O)CNC(=O)NCc1cccnc1OC1CCCC1` (stereo not drawn): the INHIBITION stood at 59.73%.
As for `Cc1cnc(C)c(N2CC[C@H](N3CCOCC3)[C@H](CCCO)C2)n1`, the figure is 37.87%.
With `Cc1cc(NC(=O)NCC(C(C)C)N2CCOCC2)n(C)n1` (stereo not drawn) the figure was 11.63%; with `COc1cccn(CC(=O)N2CCCC3(CCCCC3)C2)c1=O`, 26.14%; with `COc1ccccc1CC(=O)N1CCCC(n2nc(C)nc2C)C1` (stereo not drawn), 59.23%.
As to `Cc1cccc(C(C(=O)N(C)CCc2cn[nH]c2)N(C)C)c1` (stereo not drawn), the INHIBITION amounted to 67.28%.
In the case of `CC(C)C(c1cccnc1)N(C)C(=O)Cc1ccc(O)cc1` (stereo not drawn), the INHIBITION is 39.44%.
Turning to `CC(C)(C)NC(=O)c1cccc(CN2CCS(=O)(=O)CC2)c1`, the INHIBITION is 12.32%.
With `CS(=O)(=O)N1CC2(CCN(C(=O)c3ccncc3)CC2)c2ccccc21` the figure was 9.53%; with `CCOC(=O)COC1CCN(C(C)=O)CC(=O)N(C)c2ccccc21` (stereo not drawn), 19.99%; with `CCS(=O)(=O)N1CCc2c(nc(C3CCCN3)nc2NC)C1` (stereo not drawn), 40.35%.
Take `O=C(Nc1ccc(F)cc1)N1CCN(Cc2noc(C3CC3)n2)CC1`: the INHIBITION turned out to be 24.65%.
`CCN1CCC2(CCC1=O)CN(c1ccnc(SC)n1)CCN2C` (stereo not drawn): the INHIBITION was -1.27%.
As for `COc1nn(C)c2c1CCCN(S(=O)(=O)c1cccc(C)c1)C2`, the figure is 23.43%; as for `CC(c1ccc(S(C)(=O)=O)cc1)N(C)C(=O)c1ccccc1I` (stereo not drawn), 6.85%.
In the case of `Cc1noc(CNc2ccccc2C(=O)N2CCCC(O)C2)n1` (stereo not drawn), the INHIBITION is on record as 74.11%.
With `NC(=O)C1CCCN1Cc1cccc(NC(=O)c2cc(Cl)cc(Cl)c2)c1` (stereo not drawn) the figure was 3.14%; with `CCOc1cccc2c1OCC(C(=O)NS(=O)(=O)c1ccc(Cl)cc1)=C2`, 30.91%.
With `O=C(c1cccnc1-c1ccoc1)N1C[C@@H]2CC[C@H]1C2` the figure was -15.77%.
As to `COCC1CN(CC2CC2)Cc2nn(C)cc21` (stereo not drawn), the INHIBITION was found to be 30.38%.
With `CC(C)c1noc(-c2ccc(NCCCN3CCCC(O)C3)nc2)n1` (stereo not drawn) the figure was 22.57%.
In the case of `Cc1ccc(CNC2CCCN(Cc3noc(C4CC4)n3)C2)s1` (stereo not drawn), the INHIBITION was found to be 54.29%.
Take `COCCO[C@@H]1CCN(C(=O)c2ccc[nH]2)[C@H]1Cc1cnn(C)c1`: the INHIBITION came to 66.69%.
In the case of `Cc1cccc(C(=O)N2C[C@@H](C)[C@@]3(CCN(c4ccsc4)C3=O)C2)n1`, the INHIBITION was 15.44%.
As for `COCC(NC(=O)c1cnn(C)c1)c1cccc(C(F)(F)F)c1` (stereo not drawn), the figure is 31.38%; as for `CC(C)Cc1cc(C(=O)NCc2nnc[nH]2)[nH]n1`, 16.6%.
For the compound `CC(C)N(CC(N)=O)C(=O)c1cnc(-c2ccc3c(c2)OCO3)s1`, the INHIBITION came out at 75.8%.
With `Cc1noc(C)c1CN1C(=O)[C@@H]2CC[C@H]1CN(Cc1cscn1)C2` the figure was -55.91%.
As for `O=C(CCCc1ccccn1)NCC(O)c1c(F)cccc1F` (stereo not drawn), the figure is 17.98%.
